{
  "source": "PubChem BioAssay AID602296",
  "about": "(Broad Institute, 2012)",
  "note": "Screen size: about 2,000 compounds; about 190 (9.5%) were called active. Not shown: some 14% with an inconclusive outcome.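 Rule for the calls: active = fitted activation curve crossing 40% at a concentration no higher than the sample's top valid tested dose; inconclusive = flat fitted curve at 30% to 70% activation, or poor curve fit; inactive = signal decrease, flat curve within 30%, or the rest.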 Only a sample is shown.",
  "data": [
    {"experiment": "sustained heat shock response element induction – cell-based, mouse, luciferase, cherry-pick, dose, confirmation (AID 602296);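 note: test compounds applied by themselves with no MG132 co-treatment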", "details": "NIH3T3-HGL HSF-1 response element luciferase, 48 h; series mostly up to 26 µM", "values": [
      {"molecule": "O=C(NC1CCCN(Cc2ccccc2F)C1)c1cccs1", "note": "(stereo not drawn)", "outcome": "inactive"},
      {"molecule": "O=C(O)c1cc([N+](=O)[O-])c(NCCC2=CCCCC2)c([N+](=O)[O-])c1", "outcome": "inactive"},
      {"molecule": "O=C(Nc1cccc(Cl)c1)C1CCCN(S(=O)(=O)c2ccc(F)cc2)C1", "note": "(stereo not drawn)", "outcome": "inactive"},
      {"molecule": "COC(=O)Nc1ccc(S(=O)(=O)Nc2cccc3ccccc23)cc1", "outcome": "inactive"},
      {"molecule": "O=C(CCn1c(=O)oc2ccccc21)Nc1ccccc1", "outcome": "inactive"},
      {"molecule": "CC1(C)Cc2nc(NCCN3CCOCC3)c(C#N)cc2CO1", "outcome": "inactive"},
      {"molecule": "CC(=O)C1=C(O)C(=O)N(c2nccs2)C1c1ccccc1", "note": "(stereo not drawn)", "outcome": "inactive"},
      {"molecule": "Cc1[nH]nc(-c2ccc(O)c(C)c2O)c1-c1cnn(-c2ccccc2)c1", "outcome": "inactive"},
      {"molecule": "CCOC(=O)C1=C(C)Nc2ncnn2C1c1ccc2c(c1)OCO2", "note": "(stereo not drawn)", "outcome": "inactive"},
      {"molecule": "COCCCNC(=O)c1c[nH]c2ccc(S(=O)(=O)N3CCc4ccccc43)cc2c1=O", "outcome": "inactive"},
      {"molecule": "NS(=O)(=O)c1ccc(CCNC(=O)c2ccc([N+](=O)[O-])s2)cc1", "outcome": "inactive"},
      {"molecule": "CC(=O)Cc1cc(O)c2ccccc2c1OC(=O)c1ccccc1", "outcome": "inactive"},
      {"molecule": "O=C1CC(NNc2ccccc2)C(=O)N1c1ccccc1", "note": "(stereo not drawn)", "outcome": "inactive"},
      {"molecule": "CCOC(=O)c1c(NC(=O)c2nn(CC)cc2Br)c(C#N)nn1-c1ccccc1", "outcome": "inactive"},
      {"molecule": "Cc1cc(NC(=O)c2cc(C)on2)n(-c2ccccc2)n1", "outcome": "inactive"},
      {"molecule": "Cc1oc2ccc(NS(=O)(=O)c3ccc(C(C)(C)C)cc3)cc2c1C(=O)Nc1ccccc1", "outcome": "inactive"},
      {"molecule": "CCCc1[nH]nc2c1C(c1cc(OC)ccc1F)C(C#N)=C(N)O2", "note": "(stereo not drawn)", "outcome": "inactive"},
      {"molecule": "O=C(CN1C(=O)NC(Cc2c[nH]c3ccccc23)C1=O)Nc1cccc(S(=O)(=O)N2CCOCC2)c1", "note": "(stereo not drawn)", "outcome": "inactive"},
      {"molecule": "CCOC(=O)C(C)(C)N(Cc1ccc(C)cc1)S(=O)(=O)c1ccc(Cl)c([N+](=O)[O-])c1", "outcome": "inactive"},
      {"molecule": "Oc1ccc(-c2cnc(-c3ccc(O)cc3)nc2)cc1", "outcome": "inactive"},
      {"molecule": "Cc1cccc2cc(CN(Cc3ccco3)C(c3nnnn3CCc3ccccc3)C(C)C)c(=O)[nH]c12", "note": "(stereo not drawn)", "outcome": "inactive"},
      {"molecule": "COCCNC(=O)c1cccc(OC2CCN(Cc3ccc(Cl)c(F)c3)CC2)c1", "outcome": "inactive"},
      {"molecule": "CCCCOCCCN1CC(=O)N2[C@@H](Cc3c([nH]c4ccccc34)C2(C)C)C1=O", "outcome": "inactive"},
      {"molecule": "Cc1ccc(-c2cc(C(F)(F)F)c(C#N)c(SCC(=O)O)n2)cc1", "outcome": "inactive"},
      {"molecule": "CCOC(=O)C1=C(c2ccccc2)NC(=O)NC1c1cc(Br)c(O)c(OC)c1", "note": "(stereo not drawn)", "outcome": "inactive"},
      {"molecule": "CCCn1nc([N+](=O)[O-])c(C(C#N)c2nc3ccccc3o2)c(Cl)c1=O", "note": "(stereo not drawn)", "outcome": "inactive"},
      {"molecule": "O=C(COC(=O)c1ccc(S(=O)(=O)NCc2ccco2)cc1)Nc1ccccc1OC(F)F", "outcome": "inactive"},
      {"molecule": "Cc1cc(C)nc(Sc2nc(Cl)nc(N(c3ccccc3)c3ccccc3)n2)n1", "outcome": "inactive"}
    ]}
  ]
}
